Outcome and Potency data for 35 molecules are collected here from PubChem BioAssay (NCATS).

The structures appear in SMILES notation. Inconclusive results are not listed. Entries that show only a call come without a potency. The source made the active and inactive calls. Calls come from the whole dose curve; as a rule, active = well fitted curve in the direction sought with a large enough effect; inconclusive = small, poorly fitted or top-dose-only effect, or another doubt; inactive = no such curve, though single readings can be large; an effect the other way counts as inactive or inconclusive.

Guanine nucleotide-binding protein G(i) subunit alpha-1 (Homo sapiens), sequence (P63096 whole entry, looked up): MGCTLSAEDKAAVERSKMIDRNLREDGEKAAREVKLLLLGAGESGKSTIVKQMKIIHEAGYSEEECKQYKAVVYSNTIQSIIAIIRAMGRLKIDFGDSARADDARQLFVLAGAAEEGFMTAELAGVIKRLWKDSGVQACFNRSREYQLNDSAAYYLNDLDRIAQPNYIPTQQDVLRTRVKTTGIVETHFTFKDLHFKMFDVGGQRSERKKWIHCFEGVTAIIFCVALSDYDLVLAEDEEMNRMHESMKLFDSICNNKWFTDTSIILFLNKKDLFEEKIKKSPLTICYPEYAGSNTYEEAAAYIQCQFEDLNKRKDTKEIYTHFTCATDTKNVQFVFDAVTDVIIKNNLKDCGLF
Cytochrome P450 3A4 (Homo sapiens), sequence (P08684 whole entry, looked up): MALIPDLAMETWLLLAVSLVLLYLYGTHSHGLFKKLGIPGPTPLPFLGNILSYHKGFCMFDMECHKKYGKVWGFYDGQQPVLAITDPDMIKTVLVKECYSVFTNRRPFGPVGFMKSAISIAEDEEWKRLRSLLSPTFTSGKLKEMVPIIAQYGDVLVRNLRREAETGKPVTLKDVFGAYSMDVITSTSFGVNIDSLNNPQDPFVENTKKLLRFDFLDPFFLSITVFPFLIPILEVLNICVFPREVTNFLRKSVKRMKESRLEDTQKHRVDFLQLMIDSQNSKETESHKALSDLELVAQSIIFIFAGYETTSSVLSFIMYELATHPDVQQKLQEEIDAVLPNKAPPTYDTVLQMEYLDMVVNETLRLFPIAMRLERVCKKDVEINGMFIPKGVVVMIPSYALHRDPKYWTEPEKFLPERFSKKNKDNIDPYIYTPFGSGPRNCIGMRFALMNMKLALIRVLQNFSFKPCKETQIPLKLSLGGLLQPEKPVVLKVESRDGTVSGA

System in the first assay: not listed separately
Nature of the assay: Cellular Toxicity (caspase-3) Hek293 (AID 664).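 Note: cells exposed to compound for 16 h at 37 °C before readout.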 Conditions: HEK293 caspase-3 activation, DMSO = 0%, 100 µM tamoxifen = 100%; series mostly up to 92.2 µM. The procedure, abridged: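 HEK293 cells were exposed to compounds in complete medium for 16 hr at 37 °C, then caspase-3/7 activity was read by Caspase-Glo 3/7 luminescence after 20 min at room temperature. Data normalized to DMSO and 100 uM tamoxifen; AC50 from Hill fits.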
`ClC(Cl)(Cl)Cl`: the result was inactive.

Regarding `O=[N+]([O-])c1ccc(F)c([N+](=O)[O-])c1`, the molecule was called inactive.

With `O=C(O)C(Cl)(Cl)Cl`, the outcome was inactive.

As to `CCCCCCCCOC(=O)c1ccccc1C(=O)OCCCCCCCC`, the result was inactive.

Consider `CCCCCl`, for which the outcome was inactive.

Regarding `O=Cc1ccco1`, the molecule was classed as inactive.

Regarding `O=[N+]([O-])c1ccccc1`, the molecule was classed as inactive.

In the case of `O=CC=O`, the call was inactive.

On to `Clc1ccccc1Cl`, for which the molecule was classed as inactive.

`C[C@H]1CC[C@@H]2[C@@H](C)[C@H]3[C@H](C[C@H]4[C@@H]5CC=C6CC(O[C@@H]7O[C@H](CO)[C@H](O)[C@H](O[C@@H]8O[C@H](CO)[C@@H](O)[C@H](O)[C@H]8O)[C@H]7O[C@H]7O[C@@H](C)[C@H](O)[C@@H](O)[C@H]7O)CC[C@]6(C)[C@H]5CC[C@]34C)N2C1` (some centres not stated): the result was inactive.

Regarding `S=C=S`, the molecule was classed as inactive.

As to `ClCC1CO1` (configuration not stated), the molecule was called inactive.

In the case of `Oc1cc(Cl)c(Cl)cc1Cl`, the call was inactive.

Turning to `COC1=CC(=O)O[C@@H](/C=C/c2ccccc2)C1`, the call was inactive.

System in the next assay: not listed separately
Nature of the assay: Cellular Toxicity (caspase-3) N2a (AID 665).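 Note: compound exposure lasted 16 h at 37 °C before readout.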 As to conditions: N2a cells, luminescence, normalized: DMSO 0%, 10 µM staurosporine 100%; series mostly up to 92.2 µM. The procedure, abridged:
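Mouse N2a neuroblastoma cells (1500/well) were treated with compounds for 16 h at 37 °C, then caspase-3/7 activity was read by Caspase-Glo luminescence after 1 h at room temperature. Data were normalized to DMSO and 10 uM staurosporine; AC50 from Hill fits.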
As for `ClC(Cl)(Cl)Cl`, the call was inactive.

Turning to `O=[N+]([O-])c1ccc(F)c([N+](=O)[O-])c1`, the molecule was classed as inactive.

As for `O=C(O)C(Cl)(Cl)Cl`, the result was inactive.

With `CCCCCCCCOC(=O)c1ccccc1C(=O)OCCCCCCCC`, the result was inactive.

For `CCCCCl`, the molecule was classed as inactive.

In the case of `O=Cc1ccco1`, the outcome was inactive.

As for `O=[N+]([O-])c1ccccc1`, the result was inactive.

Consider `O=CC=O`, for which the outcome was inactive.

As for `Clc1ccccc1Cl`, the call was inactive.

`C[C@H]1CC[C@@H]2[C@@H](C)[C@H]3[C@H](C[C@H]4[C@@H]5CC=C6CC(O[C@@H]7O[C@H](CO)[C@H](O)[C@H](O[C@@H]8O[C@H](CO)[C@@H](O)[C@H](O)[C@H]8O)[C@H]7O[C@H]7O[C@@H](C)[C@H](O)[C@@H](O)[C@H]7O)CC[C@]6(C)[C@H]5CC[C@]34C)N2C1` (some centres not stated): the molecule was called inactive.

For the molecule `S=C=S`, the molecule was called inactive.

`ClCC1CO1` (configuration not stated): the call was inactive.

With `Oc1cc(Cl)c(Cl)cc1Cl`, the molecule was called inactive.

For the molecule `COC1=CC(=O)O[C@@H](/C=C/c2ccccc2)C1`, the result was inactive.

System in the next assay: not listed separately
In words: Cellular Toxicity (caspase-3) NIH 3T3 (AID 666).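 Note: caspase signal read after 16 h compound exposure.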 Conditions: NIH 3T3 caspase-3 activation, apoptosis/toxicity; series mostly up to 92.2 µM. The procedure, abridged:
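Mouse NIH 3T3 fibroblasts (1000 cells/well) were treated with compound for 16 hr at 37°C in complete medium; caspase-3/7 activity was read by Caspase-Glo luminescence. Normalized to DMSO and 100 uM tamoxifen; AC50 from Hill fits.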
In the case of `ClC(Cl)(Cl)Cl`, the Potency entry was “inactive”.

On to `O=[N+]([O-])c1ccc(F)c([N+](=O)[O-])c1`, for which the Potency result was “inactive”.

`O=C(O)C(Cl)(Cl)Cl`: the Potency entry was “inactive”.

For the molecule `CCCCCCCCOC(=O)c1ccccc1C(=O)OCCCCCCCC`, the Potency entry was “inactive”.

As for `CCCCCl`, the Potency result was “inactive”.

In the case of `O=Cc1ccco1`, the Potency entry was “inactive”.

With `O=[N+]([O-])c1ccccc1`, the Potency result was “inactive”.

On to `O=CC=O`, for which the Potency result is “inactive”.

On to `Clc1ccccc1Cl`, for which the Potency entry is “inactive”.

For the molecule `C[C@H]1CC[C@@H]2[C@@H](C)[C@H]3[C@H](C[C@H]4[C@@H]5CC=C6CC(O[C@@H]7O[C@H](CO)[C@H](O)[C@H](O[C@@H]8O[C@H](CO)[C@@H](O)[C@H](O)[C@H]8O)[C@H]7O[C@H]7O[C@@H](C)[C@H](O)[C@@H](O)[C@H]7O)CC[C@]6(C)[C@H]5CC[C@]34C)N2C1` (some centres not stated), the Potency entry is “inactive”.

In the case of `S=C=S`, the Potency entry is “inactive”.

In the case of `ClCC1CO1` (configuration not stated), the Potency result was “inactive”.

In the case of `Oc1cc(Cl)c(Cl)cc1Cl`, the Potency result was “inactive”.

Turning to `COC1=CC(=O)O[C@@H](/C=C/c2ccccc2)C1`, the Potency result is “inactive”.

The next assay addresses Guanine nucleotide-binding protein G(i) subunit alpha-1 (Homo sapiens) (UniProt P63096). In words: qHTS Assay for Inhibitors of RGS12 GoLoco Motif Activity (Green Fluorophore) (AID 879).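 Note: negative values mean loss of peptide binding seen as reduced polarization.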 Conditions: Galphai1/FITC-RGS12 GoLoco peptide, fluorescence polarization; series mostly up to 57.1 µM. The procedure, abridged:
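Fluorescence polarization assay: 50 nM Gαi1 with 10 nM FITC-labeled RGS12 GoLoco peptide in 10 mM Tris pH 7.5, 150 mM NaCl, 0.1 mM GDP, 0.05% NP40, 10 min at room temperature with compound.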
For `C[N+](C)(C)CCOC(=O)CBr`, the Potency entry is “inactive”.

Take `N#CCCN`: the Potency result is “inactive”.

As for `C[N+]1(C)CCN(c2ccccc2)CC1`, the Potency entry is “inactive”.

Turning to `Clc1cc(I)cc(Cl)c1NC1=NCCN1`, the Potency entry was “inactive”.

Consider `O=P(O)(O)C(Cl)(Cl)P(=O)(O)O`, for which the Potency entry is “inactive”.

For `OCc1cnc[nH]1`, the Potency entry is “inactive”.

`NC(=O)c1cc(N2CC2)c([N+](=O)[O-])cc1[N+](=O)[O-]`: the Potency entry was “inactive”.

As to `CCCn1c(=O)c2[nH]c(C3CCCC3)nc2n(CCCOC(=O)c2ccc(S(=O)(=O)F)cc2)c1=O`, the Potency result is “inactive”.

Regarding `COc1ccc2[nH]c3c(c2c1)CCNC3`, the Potency entry is “inactive”.

Take `CCCN(CCC)[C@@H]1CCc2cccc(O)c2C1`: the Potency result is “inactive”.

`C[C@@H]1[C@@H]2Cc3ccc(O)cc3[C@@]1(C)CCN2CC1CC1`: the Potency result is “inactive”.

Turning to `CP(=O)(O)C1=CCNCC1`, the Potency result is “inactive”.

As to `Clc1ccc(N2C[C@H]3CC[C@@H](C2)N3)nn1`, the Potency result was “inactive”.

Take `CCCN(CCC)[C@H]1CCc2c(F)ccc(O)c2C1`: the Potency entry is “inactive”.

On to `NCCc1c[nH]c2ccc(C(N)=O)cc12`, for which the Potency entry was “inactive”.

On to `CC(C)NP(=O)(NC(C)C)OP(=O)(NC(C)C)NC(C)C`, for which the Potency result was “inactive”.

With `NCCc1ccc(S(=O)(=O)F)cc1`, the Potency result was “inactive”.

Consider `Cc1[nH]c2ccc(O)cc2c1CCN`, for which the Potency entry was “inactive”.

Take `NC(=O)CI`: the Potency entry is “inactive”.

Turning to `O=[N+]([O-])c1ccc2nc(N3CCNCC3)ccc2c1`, the Potency result was “inactive”.

Another assay concerns the target Cytochrome P450 3A4 (Homo sapiens) (UniProt P08684). In words: qHTS Assay for Inhibitors and Substrates of Cytochrome P450 3A4 (AID 884). Note: nearly all actives have a fitted effect of over 50% in size. Conditions: recombinant CYP3A4, Luciferin-PPXE luminescence; series mostly up to 57.1 µM. The procedure, abridged: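 20 nM human CYP3A4 with 25 uM Luciferin-PPXE (at KM) in 200 mM KPO4, preincubated 10 min with compound; NADPH regeneration started a 60 min RT reaction. Luciferin detected by luminescence, normalized to 57 uM ketoconazole as full inhibition.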
On the technique in general: Quantitative high-throughput screening tests each substance at several concentrations.
In the case of `ClC(Cl)(Cl)Cl`, the Potency entry is “inactive”.

As for `O=[N+]([O-])c1ccc(F)c([N+](=O)[O-])c1`, the Potency result is “inactive”.

As to `O=C(O)C(Cl)(Cl)Cl`, the Potency result is “inactive”.

Regarding `CCCCCCCCOC(=O)c1ccccc1C(=O)OCCCCCCCC`, the Potency result was “inactive”.

Regarding `CCCCCl`, the Potency result is “inactive”.

On to `O=Cc1ccco1`, for which the Potency result is “inactive”.

For the molecule `O=[N+]([O-])c1ccccc1`, the Potency entry was “inactive”.

As for `CN(N=O)c1ccc(O)c(O)c1`, the Potency result was “inactive”.

In the case of `O=CC=O`, the Potency result was “inactive”.

In the case of `Clc1ccccc1Cl`, the Potency entry is “inactive”.

On to `C[C@H]1CC[C@@H]2[C@@H](C)[C@H]3[C@H](C[C@H]4[C@@H]5CC=C6CC(O[C@@H]7O[C@H](CO)[C@H](O)[C@H](O[C@@H]8O[C@H](CO)[C@@H](O)[C@H](O)[C@H]8O)[C@H]7O[C@H]7O[C@@H](C)[C@H](O)[C@@H](O)[C@H]7O)CC[C@]6(C)[C@H]5CC[C@]34C)N2C1` (some centres not stated), for which the Potency entry was “inactive”.

Consider `S=C=S`, for which the Potency entry is “inactive”.

On to `ClCC1CO1` (configuration not stated), for which the Potency entry was “inactive”.

In the case of `Oc1cc(Cl)c(Cl)cc1Cl`, the Potency entry is “inactive”.

For `COC1=CC(=O)O[C@@H](/C=C/c2ccccc2)C1`, the Potency entry was “inactive”.
